Screening data deposited in PubChem BioAssay by several laboratories.
NR2F2 inh – blocks human COUP-TFII nuclear receptor; HEK293T NGFI-A luciferase reporter, luminescence; AID 686940; 370,000 compounds, 0.7% hits; P24468; inhibition, % at 8.6 µM;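 active means inhibition above a per-plate cutoff, mean inhibition of test wells between control levels plus 3 SD, cut at about 38% in these data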;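 further: cells cotransfected with COUP-TFII expression vector driving the NGFI-A reporter; 0% = median of COUP-TF2 test wells and 100% = reporter-only cells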
Gli-Sufu antag – Gli-Sufu pathway antagonism | AID 588413 | inhibition, % at 5 µM | 340,000 compounds, 0.74% hits | Sufu-KO-LIGHT fibroblasts, Gli luciferase reporter luminescence;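 active means inhibition above about 55%, limit read from the data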;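 further: 0% = DMSO-treated cells and 100% = wells with medium but no cells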
LRH-1 inv ag – suppresses constitutive activity of human LRH-1. O00482. HEK293T StAR-luciferase reporter, LRH-1 transfected, 24 h. inhibition, % at 3.6 µM. 360,000 compounds, 0.13% hits;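 active means inhibition above the mean inhibition of all tested compounds plus 3 SD, cut at about 73% in these data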;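 further: 0% = DMSO wells and 100% = reporter-only cells lacking LRH-1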
NCOA3 inh – human NCOA3 inhibition; Q9Y6Q9; HEK293 GAL4-SRC3 luciferase reporter, luminescence; inhibition, % at 3.6 µM; 360,000 compounds, 0.17% hits;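 active means inhibition above a per-campaign cutoff, the mean of all compounds plus 3 SD, cut at about 60% in these data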;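 further: 0% = DMSO-treated cells and 100% = gossypol-treated cells at 36 µM; higher means less SRC3-driven luciferase light from the GAL4 reporter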
NCOA1 inh – inhibitors of human steroid receptor coactivator 1 (SRC1) | Q15788 | 360,000 compounds, 0.12% hits | HEK293 GAL4-SRC1 luciferase reporter, luminescence | inhibition, % at 3.6 µM | AID 588354;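 active means inhibition above the campaign mean plus 3 SD, with each screening campaign given its own cutoff, cut at about 60% in these data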;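 further: 0% = DMSO treated cells and 100% = gossypol at 36 µM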
NCOA2 inhibitor – human SRC2 (NCOA2) inhibition | inhibition, % at 9 µM | 370,000 compounds, 0.17% hits | AID 651957 | HEK293 GAL4-SRC2 luciferase reporter, luminescence | Q15596;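 active means inhibition above the mean inhibition of all tested compounds plus 3 SD, set per campaign, cut at about 52% in these data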;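 further: 0% = DMSO treated cells and 100% = cells given Gossypol at 36 µM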
VP16 Luc counter – VP16 inhibition counter-screen for COUP-TFII; shares compounds with NR2F2 inh; HEK293 Gal4-VP16 luciferase reporter, luminescence; inhibition, % at 8.5 µM; 2,500 compounds, 25% hits; AID 687007; in the data active means inhibition above about 13%
COUP-TFII conf – COUP-TFII (NR2F2) inhibition, confirmation assay. inhibition, % at 8.5 µM. HEK293 NGFI-A luciferase reporter, luminescence. 2,500 compounds, 45% hits. shares compounds with NR2F2 inh. AID 687008;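 active means mean inhibition over three repeats above a set limit taken from the earlier primary screen, cut at about 38% in these data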;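 further: 100% = cells given the luciferase reporter alone without the COUP-TF2 vector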
An asterisk follows results filed as active; x = no result shown; ! = repeats disagree. In the library only some 1.3% were active in any assay of this set; here they are far more common.

SMILES | NR2F2 inh | Gli-Sufu antag | LRH-1 inv ag | NCOA3 inh | NCOA1 inh | NCOA2 inhibitor | VP16 Luc counter | COUP-TFII conf
O=S(=O)(c1cccs1)N1CCC(c2cn3ccccc3n2)CC1 | 21 | x | x | x | x | -3 | x | x
O=[N+]([O-])c1cc(C=NN2CCN(Cc3ccccc3Cl)CC2)ccc1Cl | -5 | x | x | x | x | 13 | x | x
Cc1cccc(-c2cccc3c4c([nH]c23)[C@@H]2C[C@H](N(C)C(=O)c3ccccc3C)[C@H]([C@H](C)O)CN2CC4)c1 | 13 | x | x | x | x | 8 | x | x
COc1ccc(CCC(=O)Nc2ccc(C)c(S(=O)(=O)N(C)C)c2)cc1OC | 41* | 18 | 29 | 17 | 13 | 21 | 1 | 15
Cc1cccc(NC2=C/C(=N/S(=O)(=O)c3cccs3)c3ccccc3C2=O)c1 | -1 | 34 | 8 | -16 | -4 | 11 | x | x
CC(NC(=O)COC(=O)c1ccccc1O)c1ccccc1 (stereo unspecified) | -12 | x | 8 | 1 | 0 | -4 | x | x
O=C(c1cc(COc2ccc(F)cc2Cl)on1)N1CCC(c2ccncc2)CC1 | 39* | 27 | 17 | 13 | 1 | 11 | -10 | 26
Cc1ccc2[nH]c3c(NCc4ccco4)ncnc3c2c1 | 47* | 25 | -61 | -22 | -41 | -2 | -139 | -24
CCNS(=O)(=O)c1ccc(CCC(=O)N2CCN(Cc3ccccc3)CC2)cc1 | 7 | 1 | 8 | 13 | -12 | 23 | x | x
COc1cc(-c2cnc3c(NC=O)cc(-c4cccc(C(F)(F)F)c4)cn23)cc(OC)c1OC | 41* | x | -2 | 12 | 3 | 4 | 2 | 27
O=C(N/N=C/c1ccc(O)c(O)c1)c1cccc(S(=O)(=O)N2CCCCC2)c1 | -1 | -2 | -2 | 12 | -7 | -30 | x | x
CC(=O)Oc1c(Cl)cc(N(C(C)=O)S(=O)(=O)c2ccccc2)c2ccccc12 | 53* | 6 | 26 | 26 | 20 | 30 | 28* | 28
CC(C)CNS(=O)(=O)c1ccc(CCC(=O)N2CCN(Cc3ccc4c(c3)OCO4)CC2)cc1 | 45* | 26 | 24 | 4 | 5 | -5 | -5 | 16
COc1ccc(-c2cnc3c(NC(C)=O)cc(-c4cccc(NS(C)(=O)=O)c4)cn23)cc1OC | 99* | x | 18 | 1 | -13 | -3 | -1 | -8
C=CCNC(=O)c1ccccc1NS(=O)(=O)c1ccc(SC)cc1 | -11 | 0 | 3 | -12 | -1 | -17 | x | x
COc1cc(-c2cnc3c(NC=O)cc(-c4ccc(N5CCN(C)CC5)cc4)cn23)cc(OC)c1OC | -88 | x | -72 | -86 | -63 | -25 | x | x
CCOc1ccc2[nH]c3c(NCCc4ccc(OC)c(OC)c4)ncnc3c2c1 | 49* | 15 | -1 | 16 | -29 | -10 | -11 | 5
COc1ccc(-c2cc(=O)[nH]c3ccccc23)cc1 | 6 | -17 | 19 | -8 | 0 | -29 | x | x
Cc1ccccc1NC(=S)N1CCN(Cc2ccc3c(c2)OCO3)CC1 | 3 | -3 | 17 | 6 | -1 | -27 | x | x
O=C(Nc1ccc(F)cc1)N[C@@H]1C[C@@H]2O[C@H](CO)CC[C@@H]2O[C@@H]1CCc1ccc(C2=CCCC2)cc1 | 14 | x | x | x | x | 7 | x | x
CCOC(=O)c1c(C)[nH]c(C(=O)OCC(=O)Nc2cc(Cl)ccc2OC)c1C | 21 | 5 | 19 | -8 | -7 | 5 | x | x
COCCCN1C(=O)[C@H](CC(=O)NCc2cccc(C(F)(F)F)c2)[C@]2(C(=O)OC)CCCCC=C12 | 5 | x | x | x | x | 11 | x | x
O=S(=O)(c1ccccc1)N1CCC(O)(CSc2ccc(F)cc2)CC1 | 40* | 17 | 27 | 23 | 12 | 35 | 2 | 27
CCCCOC(=O)CCN1C(=O)/C(=C/c2ccccc2)SC1=S | 1 | x | x | x | x | x | x | x
Cc1cc(SCC(=O)c2ccccc2)n2nc(C)nc2n1 | 45* | -2 | 21 | -7 | -2 | 3 | 13* | 32
